Source: the supplement of paper PMC7866885, “A novel bicyclic 2,4-diaminopyrimidine inhibitor of Streptococcus suis dihydrofolate reductase” (PeerJ, 2021)
± gives the standard deviation.

test system: Streptococcus suis P1/7; test: percent growth relative to DMSO control; higher = less growth inhibition; conditions: 10 µM; incubation time 18 h
Method: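 CLSI broth microdilution: 5x10^4 CFU of Streptococcus suis (strain P1/7 or HE06) incubated with 10 µM Pathogen Box compound in cation-adjusted Mueller Hinton broth, 37 °C, 5% CO2, 18 h. Growth read as OD600 and expressed as percent of the DMSO-treated control (100%); mean ± SD of three independent experiments.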

Row | Structure (SMILES) | percent growth [%]
1 | CC(C)(C)C(O)C(Oc1ccc(-c2ccccc2)cc1)n1cncn1 (centres undefined) | 86.6 ± 29
2 | Cc1cc(C2=NOC(c3cc(Cl)c(F)c(Cl)c3)(C(F)(F)F)C2)ccc1C(=O)NCc1ccc2c(c1)C(C)(C)OB2O (centres undefined) | 61.5 ± 40
3 | CO[C@@H]1CN(c2ccc(C#CC3(O)CN4CCC3CC4)c(Cc3ccccc3)n2)C[C@H]1O (some centres undefined) | 124 ± 50
4 | O=C1O[C@@H](CO)CN1c1cc(F)c(C2=CCN(Cc3ccccc3)CC2)c(F)c1 | 13.5 ± 23
5 | CC1COC(Cn2cncn2)(c2ccc(Oc3ccc(Cl)cc3)cc2Cl)O1 (centres undefined) | 82.9 ± 29
6 | Cc1nn(Cc2ccccc2)c(Cl)c1C(=O)NC1CCCCCC1 | 93.1 ± 26
7 | CC1(C)OB(O)c2ccc(C3=NOC(c4cc(Cl)c(F)c(Cl)c4)(C(F)(F)F)C3)cc21 (centres undefined) | 0.819 ± 0.82
8 | CCc1nn(C)c(C(=O)NCc2ccc(Oc3ccc(C)cc3)cc2)c1Cl | 91.4 ± 28
9 | CO/N=C(\C(=O)OC)c1ccccc1CO/N=C(\C)c1cccc(C(F)(F)F)c1 | 82 ± 16
10 | O=C1O[C@@H](COc2ccon2)CN1c1cc(F)c(C2=CCN(Cc3ccccc3)CC2)c(F)c1 | -0.108 ± 0.19
11 | Cc1nn(C)c(C)c1NS(=O)(=O)c1c(Cl)cc(-c2ccnc(N3CCNCC3)c2)cc1Cl | 76.6 ± 7.2
12 | CO/C=C(/C(=O)OC)c1ccccc1Oc1cc(Oc2ccccc2C#N)ncn1 | 80.8 ± 20
13 | Nc1c2c(nc3sc4c(c13)CCCC4)CCCC2 | 97.3 ± 30
14 | Cc1cccc(C(=O)Nc2ccnc(N(C)C3CCN(CC(C)C)CC3)c2)c1 | 67.9 ± 22
